In PubChem BioAssay (NCI):
About 83,000 compounds went through this panel and 20% of them were active in at least one assay; those are over-represented in the sample as a whole.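 Note: values are percent growth. 100 is the growth of untreated cells, values between 100 and 0 indicate rising inhibition; between -100 and 0 indicates cell death.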 Calls of active or inactive are those of the source.

tested on: SNB-19 CNS; assay: NCI-60 one-dose screen, 48 h (100 = growth as untreated, 0 = no growth, -100 = all killed); conditions: 10 µM unless noted
Experimental: Growth inhibition of the SNB-19 human tumor cell line is measured as a screen for anti-cancer activity. Cells are grown in 96 well plates and exposed to the test compound for 48 hours. Compounds are tested at a single concentration, which is 10^-5 M for most compounds. The reported endpoint is percent growth (GI% or GIPRCNT), where numbers from 0 - 100% represent growth inhibition, and numbers from -100% - 0 represent cell death. For example, a value of 40 represents 60% growth inhibition. A value of 0 means no net growth occurred over the course of the experiment. A value of -40 indicates 40% of cells at the beginning of the experiment died by the end of the experiment. A value of -100 means all cells are dead at the end of the experiment.
NCI-60 Human Tumor Cell Lines Screen was performed using the standard one-dose NCI protocol, which is described in more detail at https://dtp.cancer.gov/discovery_development/nci-60/default.htm.
Compounds with GIPRCNT values below 10 were considered active. Activity score was based on GIPRCNT using the following formula: […]
Score is 0 for GIPRCNT values of 100 or above, 50 for GIPRCNT values of 0, and 100 for GIPRCNT values of -100.

| SMILES | growth |
| --- | --- |
| CCC(=O)Nc1cc2c(cc1Cl)-c1ccccc1C2 | 101% (inactive) |
| NS(=O)(=O)c1ccc(-n2ncc3c(NC4CCCCC4)ncnc32)cc1 | 94.1% (inactive) |
| CC(=O)OCC(=O)[C@@]1(O)CC[C@H]2[C@@H]3CCC4=CC(=O)CC[C@]4(C)[C@@]3(F)[C@@H](O)C[C@@]21C | 107% (inactive) |
| O=C1CNc2cc(Cl)ccc2N1 | 107% (inactive) |
| Cc1ccccc1NC(=O)NC(CC(N)=O)c1ccc2c(c1)nc(-c1cccc(Oc3ccc(C(C)(C)C)cc3)c1)n2CCCN1CCCCC1C (stereo not given) | 46.2% (inactive) |
| CCOC(CNCc1cc(C)c2[nH]c3ccccc3c2c1C)OCC | 78.6% (inactive) |
| COc1cccc(-c2nc3cc(NC(=O)c4ccc(Cl)c(C#N)c4)ccc3o2)c1 | 5.09% (active) |
| N#CSCC1CC(O)(c2ccccc2)C(c2ccccc2)C(c2ccc(Cl)cc2)O1 (stereo not given) | 36.6% (inactive) |
| O=C1NCCc2c1noc2-c1ccccc1 | 105% (inactive) |
| CCOC(=O)OCC(=O)[C@@]1(O)CC[C@H]2[C@@H]3CCC4=CC(=O)CC[C@]4(C)[C@H]3[C@@H](O)C[C@@]21C | 96.4% (inactive) |
| CCOC(=O)Nc1ccc2c3c(cccc13)-c1ccccc1-2 | 45.1% (inactive) |
| N#Cc1c(-c2ccccc2)cc(-c2ccccc2)n(CCC(=O)O)c1=O | 56.1% (inactive) |
| Nc1nc(Nc2ccccc2SSc2ccccc2Nc2nc(N)nc(-c3ccc(I)cc3)n2)nc(-c2ccc(I)cc2)n1 | 37.4% (inactive) |
| COc1ccc2c(c1)sc1nc(-c3ccc(N(C)C)cc3)cn12 | 95.3% (inactive) |
| CN(C)CCC(=O)Nc1ccc(-n2cc(-c3cccc(NC(=S)Nc4cccc(-c5cn(-c6ccc(NC(=O)CCN(C)C)cc6)nn5)c4)c3)nn2)cc1 | 106% (inactive) |
| O=C1/C(=C\c2coc3ccccc3c2=O)c2ccccc2N1c1c(Cl)cccc1Cl | 62.6% (inactive) |
| CSc1nc(N)c2c(n1)N(C)C=NS2(=O)=O | 107% (inactive) |
| COc1ccc(OC)c2c1CCC1(C2)NC(=O)NC1=O (stereo not given) | 98.8% (inactive) |
| O=Cc1ccccc1C(=O)O | 107% (inactive) |
| C/C(=C\CCc1ccsc1)CC/C=C(\C)CCCN1CCSCC1 | 96.1% (inactive) |

| SMILES | growth |
| --- | --- |
| OCCN1CCN(CCCN2c3ccccc3Sc3ccc(C(F)(F)F)cc32)CC1 | 62.7% (inactive) |
| COC(=O)c1c(NC(=O)CSc2nnnn2-c2ccc(OC)cc2)sc(C)c1C | 102% (inactive) |
| C[C@H]1O[C@@H](O[C@H]2[C@@H](O)C[C@H](O[C@H]3[C@@H](O)C[C@H](O[C@H]4CC[C@]5(C)C6CC[C@]7(C)[C@@H](C8=CC(=O)OC8)CC[C@]7(O)C6CC[C@@H]5C4)O[C@@H]3C)O[C@@H]2C)C[C@H](O)[C@@H]1O (stereo not given in full) | -100% (active) |
| O=C(COc1cccc(/C=C2\Oc3ccc4ccccc4c3C2=O)c1)c1ccc(Cl)cc1 | 92% (inactive) |
| COP(=O)(OC)C(c1ccc(O)cc1)(c1ccc(O)cc1)c1ccc(O)cc1 | 106% (inactive) |
| CCSc1nc(-c2ccc(F)cc2)c(C#N)c(=O)[nH]1 | 107% (inactive) |
| CC(=O)O[C@H]1CC[C@@]2(C)C(=CC[C@@H]3[C@@H]2CC[C@]2(C)C(c4cccnc4)=CC[C@@H]32)C1 | 72.3% (inactive) |
| O=C1C2C(C(=O)N1CC[Se][Se]CCN1C(=O)C3C(C1=O)[C@H]1C=C[C@@H]3C1)[C@H]1C=C[C@@H]2C1 (stereo not given in full) | -55.5% (active) |
| Cc1ccc2nc(-c3ccc(N(C)C)c(Br)c3)cn2c1 | 99.4% (inactive) |
| COc1c(Br)cc(C(c2cc(Br)c(OC)c(Br)c2)c2ccccc2C(=O)O)cc1Br | 95.9% (inactive) |
| COC(=O)C1(NC(=O)CNC(=O)OCc2ccccc2)CCCC1 | 96.5% (inactive) |
| COc1ccc(-c2cc(-c3cccnc3)nc3sc(C(=O)Nc4ccccc4)c(N)c23)cc1OC | 79.8% (inactive) |
| COc1cccc(/C=C2\Cc3ccccc3C2=O)c1 | 94.2% (inactive) |
| N#Cc1c(NC(=O)c2ccco2)[n+]([O-])c2cc(Cl)c(Cl)cc2[n+]1[O-] | 111% (inactive) |
| COC(=O)c1cc2c(/C=C3/NC(=S)NC3=O)coc2n1C | 101% (inactive) |
| Cc1ccc(/C=C(/C#N)n2nnc3ncccc32)cc1 | 56.7% (inactive) |
| O=C(Nc1ccc(Cl)cc1)Nc1nc2ccc(OC(F)(F)F)cc2o1 | 93.2% (inactive) |
| COc1ccc(CC(=O)Nc2nn3c(-c4cc(C(F)(F)F)cc(C(F)(F)F)c4)nnc3s2)cc1 | 70.1% (inactive) |
| COc1c(O)cc2c(c1CC=C(C)C)OC(=O)c1c(cc(O)c(CC=C(C)C)c1O)O2 | 48.4% (inactive) |
| O=c1[nH]c(SCc2ccccc2)nc2nc(Nc3ccc(NC(=S)Nc4ccccc4)cc3)nc(-c3ccc(O)cc3O)c12 | 86.9% (inactive) |
